Laboratory results from PubChem BioAssay (EPA / NIEHS).
Results filed as inconclusive are left out. The source holds several records for some structures; these can differ, active in one and inactive in another. Activity calls are given as the source filed them. Rule for the calls: active = hit-call score of the fitted dose curve at least 0.9, where 1 is the maximum; inconclusive = response in the unintended direction; inactive = score below 0.9.

Assay: TOX21_p53_BLA_p5_viability: Viability Assessment in the Tox21 HCT-116 p53 Agonism Beta-lactamase Assay, Phase 5 (AID 2283600)
Source text: TOX21_p53_BLA_p5 is a cell-based, single-readout assay that uses HCT116, a human intestinal cell line, […] in a 1536-well plate.TOX21_p53_BLA_p5_viability is an assay readout measuring cellular ATP content and detected with CellTiter-Glo Luciferase-coupled ATP quantitation.TOX21_p53_BLA_p5_viability used a type of viability reporter where loss-of-signal activity can be used to understand changes in the cell viability. Furthermore, this assay endpoint can be referred to as a secondary readout, because this assay has produced multiple assay endpoints where this one serves a viability function. To generalize the intended target to other relatable targets, this assay endpoint is annotated to the cell cycle intended target family, where the subfamily is cytotoxicity.
Thawing Method: Place 14 mL of pre-warmed thaw medium into a 15 mL of conical tub. Remove the vial of cells to be thawed from liquid nitrogen and thaw rapidly by placing at 37C in a water bath with gentle agitation for 1-2 minutes. Decontaminate the vial by wiping with 70% ethanol before opening in a biological safety cabinet. Transfer the vial contents drop-wise into 14 mL of thaw medium in a sterile 15-mL conical tub. Centrifuge cells at 900 rpm for 4 minutes and resuspend in thaw medium. Transfer contents to the T75 tissue culture flask containing Thaw Medium and place flask in a humidified 37C/5% CO2 incubator. Switch to growth medium at first passage.Propagation Method: Aspirate medium, rinse once in DPBS, add 0.25% Trypsin/EDTA and swirl to coat the cell evenly. Add an equal volume of Growth Medium to inactivate Trypsin after 2-3 minutes incubation at 37C. Centrifuge cells at 900 rpm for 4 minutes and resuspend in growth medium. Cell should be passage or fed at least twice a week.Assay Protocol: Harvest cells from culture in growth medium and resuspend in assay medium. 2.2 Dispense 4000 cells/5 uL/well into 1536-well black/clear bottom plates using a Multidrop dispenser. After the cells were incubated at 37C for 5 hours, 23 nL of compounds dissolved in DMSO were transferred to the assay plate by a PinTool resulting in a 217-fold dilution. Incubate the plates for 16 hours at 37C, 5% CO2. Add 1 uL of 6X LiveBLAzer FRET B/G (CCF4-AM) Substrate Mixture to each well using a BioRAPTR dispenser and incubate the plates at room temperature for 2 hours. Measure fluorescence intensity at 460 and 530 nm emission and 405 nm excitation by an Envision detector. Data is expressed as the ratio of 460nm/530nm emissions. Add 4 uL of Cell-titer Glo to each well using BioRAPTR and incubate the plates at room temperature for […]. For cell viability readout that measures cytotoxicity, 4 ul/well of CellTiter-Glo reagent was added into the assay plates using a Flying Reagent Dispenser. After 30 min incubation at room temperature, the luminescence intensity in the plates was measured using a ViewLux plate reader.

SMILES	AC50	outcome
CCOC(=O)O[C@H](C)OC(=O)c1ccc2c(c1)cc(C(=O)NC1CCN(C(C)C)CC1)n2Cc1cc(-c2ccc(Cl)s2)on1	72.9 µM (active)	
Cc1ccc(C(C)C)cc1		inactive
c1ccc2n[nH]nc2c1		inactive
O=c1[nH]sc2ccccc12		inactive
CCCCCc1ccc(N)cc1		inactive
Oc1ccc2ccccc2c1		inactive
Cc1cc(F)ccc1-c1cc(N2CC[C@@H](O)[C@H]2CO)ncc1N(C)C(=O)C(C)(C)c1cc(C(F)(F)F)cc(C(F)(F)F)c1	23.7 µM (active)	
Clc1ccccc1C(c1ccccc1)(c1ccccc1)n1ccnc1	85.1 µM (active)	inactive
CCCCCCCCCCCC[N+](C)(C)C		inactive
CC(=O)N1CCN(c2ccc(OC[C@H]3CO[C@](Cn4ccnc4)(c4ccc(Cl)cc4Cl)O3)cc2)CC1	64.4 µM (active)	inactive
Cc1cccc2ccccc12		inactive
Cc1oc2c(NC(=O)c3c(Cl)cccc3Cl)cccc2c1C(C)(C)O		inactive
Cc1cn([C@H]2C[C@H](N=[N+]=[N-])[C@@H](CO)O2)c(=O)[nH]c1=O		inactive
c1ccc2ccccc2c1		inactive
Cc1cc2c(cc1C(F)(F)F)N(C(=O)Nc1ccc(Oc3cccnc3C)nc1)CC2		inactive
O=C=NCCCCCCN=C=O		inactive
CO[C@H]1/C=C/O[C@@]2(C)Oc3c(C)c(O)c4c(O)c(c(/C=N/N5CCN(C)CC5)c(O)c4c3C2=O)NC(=O)/C(C)=C\C=C\[C@H](C)[C@H](O)[C@@H](C)[C@@H](O)[C@@H](C)[C@H](OC(C)=O)[C@@H]1C		inactive
O=C(Nc1ccc(Cl)cc1)Nc1ccc(Cl)c(Cl)c1		inactive

SMILES	AC50	outcome
CN(C[C@@H](CC[N+]12CCC(C3CCCCC3)(CC1)CC2)c1ccc(Cl)c(Cl)c1)C(=O)c1cc(C(F)(F)F)cc(C(F)(F)F)c1	46.8 µM (active)	
Cc1c2ccccc2c(C)c2c1ccc1ccccc12		inactive
CC1(C)NC(=O)N(c2ccc([N+](=O)[O-])c(C(F)(F)F)c2)C1=O		inactive
O=C(O)c1ccccc1C(=O)OCc1ccccc1		inactive
O=CCCCC=O		inactive
CCCCCCCCCC(=O)O		inactive
CCN(Cc1cccnc1)C(=O)c1cccc(Cl)c1[C@]1(C)C(=O)N(Cc2ccc(OC)cc2OC)c2ccc(Cl)cc21		inactive
Oc1ccccc1		inactive
O=C(O)Cc1cc(I)c(Oc2ccc(O)c(I)c2)c(I)c1	21.8 µM (active)	inactive
O=C1O[C@H]([C@@H](O)CO)C(O)=C1O		inactive
CN(C)C(=O)C1(N2CCCCC2)CCN(CC[C@@]2(c3ccc(Cl)c(Cl)c3)CN(C(=O)c3ccccc3)CCO2)CC1	74.6 µM (active)	
CCCCOC(=O)c1ccc(O)cc1		inactive
CCCC(=O)OCCC(C)C		inactive
CCCOC(=O)c1cc(O)c(O)c(O)c1		inactive
CC/C(=C(/CC)c1ccc(O)cc1)c1ccc(O)cc1	75.1 µM (active)	inactive
CC1=CC(=O)/C(=C(/C)O)C(=O)O1		inactive
O=C(O)Cn1c(=O)n(Cc2ccc(Br)cc2F)c(=O)c2ccc(Cl)cc21		inactive
O=C1c2ccccc2C(=O)N1CCc1noc(-c2ccc(CN3CCCCCC3)s2)n1		inactive
